From PubChem BioAssay (NCI)
About 83,000 compounds went through this panel and 20% of them were active in at least one assay; those are over-represented in the sample as a whole.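 The endpoint reported here, percent growth, reads 100 for growth as untreated, 0 for no net growth and -100 for all cells dead.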 Unmarked numbers belong to inactive results. Activity calls are given as the source filed them.

tested on: CAKI-1 renal; test: NCI-60 one-dose screen, 48 h (100 = growth as untreated, 0 = no growth, -100 = all killed); conditions: 10 µM unless noted
Procedure: Growth inhibition of the CAKI-1 human tumor cell line is measured as a screen for anti-cancer activity. Cells are grown in 96 well plates and exposed to the test compound for 48 hours. Compounds are tested at a single concentration, which is 10^-5 M for most compounds. The reported endpoint is percent growth (GI% or GIPRCNT), where numbers from 0 - 100% represent growth inhibition, and numbers from -100% - 0 represent cell death. For example, a value of 40 represents 60% growth inhibition. A value of 0 means no net growth occurred over the course of the experiment. A value of -40 indicates 40% of cells at the beginning of the experiment died by the end of the experiment. A value of -100 means all cells are dead at the end of the experiment.
NCI-60 Human Tumor Cell Lines Screen was performed using the standard one-dose NCI protocol, which is described in more detail at https://dtp.cancer.gov/discovery_development/nci-60/default.htm.
Compounds with GIPRCNT values below 10 were considered active. Activity score was based on GIPRCNT using the following formula: […]
Score is 0 for GIPRCNT values of 100 or above, 50 for GIPRCNT values of 0, and 100 for GIPRCNT values of -100.

SMILES	growth
CS(=O)(=O)c1ccc(-c2nc3ccccn3c2/C=N/Nc2nc(-c3ccc(Cl)cc3)cs2)cc1	91.8%
c1ccc2c(NCCCN3CCOCC3)c3oc4ccccc4c3nc2c1	-27% (active)
N#Cc1c(-c2ccc(F)cc2)nc2c(C#N)c(Nc3ccccc3)nn2c1N	90.7%
CN1CCN(Cc2ccc(NC(=O)c3cncc(C#Cc4cnc5[nH]ncc5c4)c3)cc2C(F)(F)F)CC1	-13.2% (active)
CCOC(=O)c1c(NC(=O)c2cccc(C(F)(F)F)c2)sc2cc(O)ccc12	96.7%
Cc1cc(C(NC(=O)CCCCCNc2cccc3c2C(=O)N(C2CCC(=O)NC2=O)C3=O)c2cccnc2)c(O)c2ncccc12 (stereo not given)	14.2%
Fc1ccc(-c2nc(C(Cl)Cl)nc3cc(-c4ccccc4)nn23)cc1	-21.4% (active)
Cc1cc(C(=O)Nc2sc3c(c2C(N)=O)CCC(=O)C3)ccc1OCCN1CCCCC1	98.3%
Cc1cccc(/C=C/c2nn3c(-c4ccco4)nnc3s2)c1	91.4%
Clc1ccc2c(NCCCN3CCOCC3)c3oc4ccc(Cl)cc4c3nc2c1	21.6%
O=C1Nc2cc(Cl)ccc2/C1=C\c1ccc(OCc2ccc([N+](=O)[O-])cc2)cc1	64.6%
CCN1C(=S)N(c2ccccc2)C2NC(=O)N(/N=C/C=C/c3ccccc3OC)C21 (stereo not given)	72.6%
COc1cc2nc(-c3ccc(C)cc3)cc(OCCCNCC3CCCO3)c2cc1OC (stereo not given)	24.6%
COc1cccc(-c2nn(-c3ccccc3)cc2-c2ccnc(N3CCN(C(=O)c4ccccc4)CC3)c2)c1	86.2%
O=C1NC(=C(Cl)Cl)/C(=N/S(=O)(=O)N2CCCCC2CC2(C(F)(F)F)N=N2)N1 (stereo not given)	-65.4% (active)
COc1ccc(-c2csc(N/N=C/c3c(-c4ccc(S(C)(=O)=O)cc4)nc4ccccn34)n2)cc1	93.4%
COc1ccc(NC2=C(Cl)C(=O)C(C)=C(C)C2=O)cc1OC	89.4%
NC(=O)c1c(NC(=O)c2ccc(C3CCCCC3)cc2)sc2c1CCC(=O)C2	-2.11% (active)
CCOC(=O)c1c(Nc2ccccc2)nn2c(N)c(C#N)c(-c3ccc(OC)cc3)nc12	52.8%
CN1CCN(Cc2ccc(NC(=O)c3cncc(C#Cc4cnc5ccc(N6CCSCC6)nn45)c3)cc2C(F)(F)F)CC1	-26.7% (active)

SMILES	growth
COc1cc2nc(-c3ccc(C(F)(F)F)cc3)cc(OCCCNCC3CCCO3)c2cc1OC (stereo not given)	8.44% (active)
Clc1ccc2oc3c(NCCCn4ccnc4)c4ccccc4nc3c2c1	30.6%
COc1cc(N=Cc2sc(Nc3nccs3)nc2O)cc(OC)c1OC	69%
Cc1nc(-c2cc3ccccc3oc2=O)ccc1C(=O)/C=C/c1ccc(N2CCOCC2)cc1	65.1%
CN(C)CCCOc1c2ccc(Cl)cc2nc2c1oc1ccccc12	1.08% (active)
COc1cc(/C=C/C(=O)c2ccc(Cl)cc2)ccc1Oc1nc(NCCO)nc(N2CCOCC2)n1	94.2%
Oc1c(Cl)cc(Cl)c2ccc(CN3CCCCC3)nc12	36.2%
C#Cc1nc(C2=C(C)C(O)/C(=N/O)C2)cs1 (stereo not given)	76.5%
CN(C)c1ccc(/C=c2\sc3nc4ccccc4n3c2=O)cc1	93.3%
COc1ccc(C(=O)/C=C/c2ccc(OCc3ccc(Cl)cc3)c(OC)c2)cc1OC	59.7%
Nc1cc(-c2c[nH]c3ccc(Cl)cc23)nc2cc(-c3c[nH]c4ccc(Cl)cc34)nn12	35.6%
C=C1CC[C@H]2[C@@](C)(CCC3OC(c4ccc(OCc5cn(C6CC(OC(C)=O)C(OC(C)=O)C(COC(C)=O)O6)nn5)cc4)OC[C@]32C)[C@@H]1/C=C/C1=CCOC1=O (stereo not given in full)	77%
O=C(CN1C(=O)/C(=C/c2ccccc2)SC1=S)N1CCOCC1	93.7%
OC1CCN(CCCOc2c3ccccc3nc3c2oc2ccccc23)CC1	-36.7% (active)
COc1ccc(-n2c(SCC(=O)Nc3ccc(-c4nc5ccccc5[nH]4)cc3)nc3ccccc3c2=O)cc1	36.8%
O=C(CCN1C(=O)/C(=C/c2ccccc2)SC1=S)N1CCOCC1	88.2%
Clc1ccc2c(NCCCn3ccnc3)c3oc4ccc(Cl)cc4c3nc2c1	60.5%
[Cl][Ru].c1ccc(-c2cc(-c3ccccn3)nc(-c3ccccn3)c2)cc1.c1ccc(-c2ccnc3c2ccc2c(-c4ccccc4)ccnc23)cc1	-6.38% (active)
N#Cc1nc(-c2ccccc2)oc1S(=O)(=O)N1CCCCC1	17.4%
COc1cc(/C=C/C(=O)c2cc(OC)c(OC)c(OC)c2)ccc1OCc1ccc(F)cc1	45.8%
